# Only some compounds are listed: those with a hit (about 6.7% of all), similar ones and a draw of the others.
# BoNT-F LC inh: BoNT F light chain protease inhibition; Multiplex microsphere protease cleavage assay, flow cytometry; inhibition, % at 10 µM; actives 0.22% (n = 360,000); AID 588497; in the data active = inhibition above about 35%, passing the limit was not always enough; inconclusive = no clear call, values can overlap the other calls
# Bead autofluor: compound fluorescence in toxin protease inhibitor counterscreen; compound autofluorescence counterscreen, microsphere flow cytometry; hits give high values; fluorescence intensity (test concentration not listed); actives 3.1% (n = 360,000); in the data active = fluorescence intensity above about 16000; inconclusive = no clear call, values can overlap the other calls
# Anthrax LF inh2: inhibitors of Bacillus anthracis lethal factor protease. actives 0.12% (n = 360,000). multiplex microsphere protease cleavage assay, LF. inhibition, % at 10 µM. P15917. AID 588501; in the data active = inhibition above about 30%; inconclusive = no clear call, values can overlap the other calls
# BoNT-A LC inh2: blocks Botulinum neurotoxin A light chain protease. multiplex microsphere protease substrate cleavage, flow cytometry. inhibition, % at 10 µM. actives 0.17% (n = 360,000); in the data active = inhibition above about 30%; inconclusive = no clear call, values can overlap the other calls
# GDH-TPI counter-1: GDH-TPI coupled enzyme inhibition counter-screen | GDH-TPI coupled enzyme counterscreen, NADH absorbance | inhibition, % at 4.8 µM | actives 1.2% (n = 360,000) | AID 588335; in the data active = inhibition above about 30%
# Mtb FBA inh: inhibitors of M. tuberculosis fructose-bisphosphate aldolase; P9WQA3; actives 2.3% (n = 360,000); purified M. tuberculosis FBA, fluorescence read-out; inhibition, % at 1 µM
# Mtb FBA inh conf: confirmation of M. tuberculosis fructose-bisphosphate aldolase inhibitors; shares compounds with Mtb FBA inh; inhibition, % at 1 µM; actives 78% (n = 5,600); purified M. tuberculosis FBA, fluorescence read-out; AID 651616
# GDH-TPI counter-2: counter-screen for M. tuberculosis FBA inhibitors: GDH-TPI coupled enzyme inhibition; shares compounds with Mtb FBA inh; actives 81% (n = 5,600); GDH-TPI coupled enzyme counterscreen, fluorescence; inhibition, % at 1 µM; in the data active = inhibition above about 10%
# GDH-TPI DR: inhibits GDH-TPI coupling enzymes in dose response; shares compounds with Mtb FBA inh; GDH-TPI coupled enzyme assay, fluorescence, artifact counterscreen; IC50, µM; actives 79% (n = 170); AID 652145; call rule not given here
# Numbers stand for hits; - = inactive; ? = inconclusive; . = not tested or not shown; + = active, no number. Cut-off read from the data, not from the text of the source, unless noted: active = inhibition above about 27%; inactive = the rest.
SMILES,BoNT-F LC inh,Bead autofluor,Anthrax LF inh2,BoNT-A LC inh2,GDH-TPI counter-1,Mtb FBA inh,Mtb FBA inh conf,GDH-TPI counter-2,others
COc1ccc(NC(=O)COc2ccc(-c3ccccc3)cc2)cc1,-,-,-,-,-,-,.,.,
Cc1ccc(S(=O)(=O)C2(S(=O)(=O)c3ccc(C)cc3)CC2)cc1,-,-,-,-,-,-,.,.,
O=[N+]([O-])c1ccc2c(c1)nc1n2CCSC1,?,-,-,-,-,35,-,-,
CCCCn1c(N)c(C(=O)NCc2cccs2)c2nc3ccccc3nc21,.,.,.,.,-,33.1,165.8,141.8,
COc1ccc(Cl)cc1C(=O)NN=C1CCCC1,?,-,-,-,-,-,.,.,
Brc1c(CSc2nnc(-c3ccco3)o2)nc2ccccn12,-,-,-,-,-,-,.,.,
Cc1ccc(NC(=O)C2CCN(C(=O)NCc3ccccc3)CC2)cc1C,-,-,-,-,-,-,.,.,
CSc1ccccc1OCc1cc(C(=O)N(C)Cc2c(C)n[nH]c2C)no1,-,-,-,-,-,-,.,.,
CCOc1cc(S(=O)(=O)NCc2ccccc2)c(OCC)cc1-n1cnnn1,-,21889,-,?,-,49.0,131.7,110.8,
Cc1cccc(N(C)C(=O)c2coc(=O)c3ccccc23)c1,-,-,-,-,-,-,.,.,
CCCCc1cc(=O)oc2cc(C)cc(OC(C)C(=O)NCc3ccccn3)c12 (stereo unspecified),-,-,-,-,-,63,153,122,
Cc1cc(SCCC(=O)O)nc2ccccc12,-,-,-,-,-,-,.,.,
Cc1ccc(-n2nc3c(=O)n(CCCC(=O)NCCc4ccccc4C)nc(C)c3c2C)cc1,-,-,-,-,-,-,.,.,
Nc1cc(Cl)ccc1C(=O)OCC(=O)NC(=O)NCc1ccccc1,-,-,-,-,-,30,63,49,
COc1ccc(Cc2nc3ccc(S(=O)(=O)N4CCOCC4)cc3[nH]2)cc1,-,-,-,-,-,-,.,.,
Cc1csc2ncc(C(=O)NCCC(c3ccccc3)c3ccccc3)c(=O)n12,-,-,-,-,-,34,101,57,
Cc1cc(-c2ccc(Cl)cc2)n2nc(N)nc2n1,-,-,-,-,-,59.2,-,-,GDH-TPI DR=2.56
CC(C)(C#N)C(C)(C)c1nn[nH]n1,-,-,-,-,-,-,.,.,
COCCCNC(=O)Cn1nc(-c2ccccc2OC)ccc1=O,-,-,-,-,-,-,.,.,
CC(C)Sc1nc(NCc2ccco2)c2c3c(sc2n1)COC(C)(C)C3,-,-,-,-,-,85,+,+,
CNCc1cc(Cl)cc(OC)c1OC(C)C,-,-,-,-,-,65.0,78.9,86.0,
CCN(C(=O)COC(=O)c1cc2ccccc2cc1O)C1CCS(=O)(=O)C1 (stereo unspecified),-,-,-,-,-,-,.,.,
Cc1c(Cl)cccc1N(CC(=O)O)S(C)(=O)=O,-,-,-,-,-,-,.,.,
Cc1ccc(CNC(=O)CN(C(=O)C2(C)CC(=O)N=C3C=CC=CN32)c2ccccc2F)cc1 (stereo unspecified),-,-,-,-,-,82,77,53,
COc1cccc(-n2nnnc2SCC(=O)Nc2ccc(C(C)=O)cc2)c1,-,-,-,-,-,-,.,.,
SMILES,BoNT-F LC inh,Bead autofluor,Anthrax LF inh2,BoNT-A LC inh2,GDH-TPI counter-1,Mtb FBA inh,Mtb FBA inh conf,GDH-TPI counter-2,others
Cn1c(-c2cc3ccc(OC(=O)C(C)(C)C)cc3oc2=O)nc2ccccc21,-,16715,-,-,33,59,-,-,
COC(=O)C1=NN(N=O)C2(CC(=O)N(c3cc(C)cc(C)c3)C2=O)C1 (stereo unspecified),-,-,-,-,-,-,.,.,
CCOC(=O)c1[nH]c2ccc(C(=O)OC)cc2c1C(=O)OCC,-,-,-,-,-,45.9,113.7,93.2,
Cc1cc(OC(C)C(=O)NCc2ccccn2)c2c(C)cc(=O)oc2c1 (stereo unspecified),-,-,-,-,-,103,-,-,
CC1CCCC(C)N1C(=O)c1ccc2c(c1)S(=O)(=O)c1ccccc1C2=O (stereo unspecified),-,-,-,-,-,-,.,.,
COc1ccc(/C=C2\OC(=O)c3c(OC)cccc32)cc1OC,-,-,-,-,-,30,125,97,
OC(C#CCN1CCCCCC1)(c1ccccc1)c1cccnc1 (stereo unspecified),?,-,-,?,-,-,.,.,
CCC(=O)Oc1c(C(=O)CC)cc2c(C)cc(=O)oc2c1C,-,-,-,-,-,-,.,.,
COc1ccc(CNC(=O)CC(C)c2ccccc2)cc1 (stereo unspecified),-,-,-,-,-,-,.,.,
Cc1sc2ncnc(SCC(=O)NC(C)C(C)C)c2c1C (stereo unspecified),-,-,-,-,-,-,.,.,
Cc1ccc2cc(NC(=O)c3ccc(C(C)(C)C)cc3)ccc2n1,-,-,-,-,-,-,.,.,
O=c1c(-c2ccc(Cl)cc2)coc2c(CN3CCOCC3)c(O)ccc12,-,-,-,-,-,30.4,29.9,19.1,
O=C(NCc1ccccc1)c1cccc(S(=O)(=O)N2CCCCC2)c1,-,-,-,-,-,-,.,.,
CCC(C)c1ccccc1NC(=S)Nc1cccnc1 (stereo unspecified),-,-,-,-,-,-,.,.,
COc1ccc(NC(=O)C2Cc3c(-c4ccc5c(c4)OCO5)ccnc3O2)cc1 (stereo unspecified),-,-,-,-,-,46.4,-,12.1,
O=C(C1CCCC1)N1CCCC(Nc2ccc(F)cc2)C1 (stereo unspecified),-,-,-,-,-,-,.,.,
C[C@@H](NC(=O)c1coc(=O)c(Br)c1)c1ccccc1,-,-,-,-,32.5,81.0,72.4,51.9,
CCOC(=O)N1CCc2cc(OC)c(OC)c3c2c1cc1cc(OC)c(OC)cc13,-,-,-,-,-,38.4,-,-,GDH-TPI DR=5.46
Cc1ccccc1C(=O)Nc1ccc2c(c1)C(=O)NC2=O,-,-,-,-,-,39,-,-,
COc1ccc(CNC(=O)C2(C)Cc3c(-c4ccc5c(c4)OCO5)ccnc3O2)cc1OC (stereo unspecified),-,-,-,-,-,33,114,84,
Cc1ccc(OCC(=O)NNC(=O)CCc2ccccc2)cc1,-,-,-,-,-,-,.,.,
O=S(=O)(c1ccc(Br)s1)N1CCN(c2ccccn2)CC1,-,-,-,-,-,-,.,.,
O=C(NCC1CCCCC1)c1[nH]c(C(F)(F)F)nc1-c1ccccc1,-,-,-,-,.,-,.,.,
COCCCNC(=O)c1cc2c(=O)n3cccc(C)c3nc2s1,-,-,-,-,-,65,66,47,
CCOC(=O)N1CCN(C(=S)NC)CC1,-,-,-,-,-,-,.,.,
Cc1cc(N2CCOCC2)nc2cc(O)ccc12,-,-,-,-,-,32.5,86.8,69.6,
O=C(COc1ccc2c(c1)C(=O)CC1(CCCCC1)O2)NCc1ccccn1,-,-,-,-,-,37.5,82.2,57.7,
Cc1ccc2c(c1)COc1c3ccc(C(=O)N[C@@H](C)CO)cc3nn1-2,-,-,-,-,-,33.7,+,+,

# Assay outcomes: PubChem BioAssay, several laboratories
